# Only some compounds are listed: those with a hit (about 10% of all), similar ones and a draw of the others.
# PNC assembly inh: High Content Assay for Compounds that inhibit the Assembly of the Perinucleolar Compartment; 140,000 tested, 3.1% active; PC3M PTB-GFP, PNC prevalence imaging, 16 h; stronger effect = lower value; activity change (PNC), negative = inhibition, % at 10 µM; AID 2417, 2010;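 active means readout at or below -70, meaning at least 70% loss of cells showing the perinucleolar compartment, a nuclear body marking cancer cells; inconclusive means readout between -30 and a set limit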;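 further: plate controls were DMSO wells for no effect and camptothecin positive control wells for full effect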
#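 Read-out is percentage of cells bearing a perinucleolar compartment, from automated 20x imaging of fixed, Hoechst-stained PC3M PTB-GFP cells. Cells were seeded 4 h, then exposed 16 h to compound (23 nl of library stock) in duplicate plates.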
# ALDH1A1 block: qHTS Assay for Inhibitors of Aldehyde Dehydrogenase 1 (ALDH1A1) | Aldehyde dehydrogenase 1A1 (Homo sapiens), P00352 | Potency, µM (titrated, usually from 75.3 µM), for inactives: at the highest dose activity, negative = inhibition, actives largely listed as inhibitors | Purified ALDH1A1, NADH fluorescence, propionaldehyde substrate | 220,000 tested, 7.3% active;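 further: potency means the concentration at half of the fitted maximal effect; plate controls were no enzyme wells and a reference inhibitor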
# Target sequence (P00352 whole entry, looked up): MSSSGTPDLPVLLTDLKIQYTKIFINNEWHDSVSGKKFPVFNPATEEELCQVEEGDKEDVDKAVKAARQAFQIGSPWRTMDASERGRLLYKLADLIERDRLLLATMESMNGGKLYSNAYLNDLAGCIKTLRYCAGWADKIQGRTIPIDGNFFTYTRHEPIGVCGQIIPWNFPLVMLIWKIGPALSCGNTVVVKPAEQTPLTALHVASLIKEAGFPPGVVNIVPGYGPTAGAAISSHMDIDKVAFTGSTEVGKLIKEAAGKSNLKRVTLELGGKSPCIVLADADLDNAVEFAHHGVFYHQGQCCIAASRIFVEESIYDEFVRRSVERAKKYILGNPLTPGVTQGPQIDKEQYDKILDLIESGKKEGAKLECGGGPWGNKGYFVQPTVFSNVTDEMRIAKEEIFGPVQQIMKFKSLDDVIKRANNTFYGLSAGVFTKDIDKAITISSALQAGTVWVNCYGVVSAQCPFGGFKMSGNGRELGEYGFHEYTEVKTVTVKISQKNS
# ALOX12 inhib: qHTS Assay for Inhibitors of 12-hLO (12-human lipoxygenase). Polyunsaturated fatty acid lipoxygenase ALOX12 (Homo sapiens), P18054. purified 12-hLO, xylenol orange hydroperoxide absorbance. Potency, µM (top dose mostly 57.1 µM), without a hit: top-dose activity change, negative = inhibition, usual class: inhibitors. 150,000 tested, 0.12% active. AID 1452, 2008; active means well fitted inhibition curve with a large enough effect; inconclusive means small, poorly fitted or top-dose-only effect; further: potency means the concentration at half of the fitted maximal effect; nearly all actives have a fitted effect of over 55% in size
#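 Hydroperoxide output read as Fe(III)-xylenol orange absorbance, 573-to-405 nm ratio, after 30 min reaction with 40 uM arachidonic acid. Enzyme: 150 nM purified human 12hLO, 15 min compound preincubation; 25 mM Hepes pH 7.0, room temperature.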
# LMNA splice mod: qHTS Assay for Modulators of Lamin A Splicing; Potency, µM (top dose mostly 46.1 µM), for inactives: at the highest dose ratio change, negative = inhibition, hits mostly inhibitors; HeLa LMNA splicing GFP/RFP minigene ratio, 48 h; 200,000 tested, 0.01% active; active means well fitted inhibition curve with a large enough effect in the signal ratio, with a control signal flat, not every such curve was filed as active; inconclusive means small, poorly fitted or top-dose-only effect, or effect the other way, or a change in a side signal; the % refers to the signal ratio; further: potency means the concentration at half of the fitted maximal effect
#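 S3 HeLa cells stably expressing lamin A-EGFP splicing minigene plus DsRed2, 600 cells/well, 48 h compound exposure at 37C. Laser-scanning cytometry; analysed as GFP (500-530 nm)/RFP (575-640 nm) total intensity ratio; 0.5% DMSO vehicle.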
# HPGD inh: qHTS Assay for Inhibitors of HPGD (15-Hydroxyprostaglandin Dehydrogenase); 15-hydroxyprostaglandin dehydrogenase [NAD(+)] (Homo sapiens), P15428; purified HPGD, NADH fluorescence kinetic, PGE2 substrate; Potency, µM, for inactives: at the top dose activity change, negative = inhibition, actives largely listed as inhibitors; 150,000 tested, 4.3% active; further: potency means the concentration at half of the fitted maximal effect
# Target sequence (P15428 whole entry, looked up): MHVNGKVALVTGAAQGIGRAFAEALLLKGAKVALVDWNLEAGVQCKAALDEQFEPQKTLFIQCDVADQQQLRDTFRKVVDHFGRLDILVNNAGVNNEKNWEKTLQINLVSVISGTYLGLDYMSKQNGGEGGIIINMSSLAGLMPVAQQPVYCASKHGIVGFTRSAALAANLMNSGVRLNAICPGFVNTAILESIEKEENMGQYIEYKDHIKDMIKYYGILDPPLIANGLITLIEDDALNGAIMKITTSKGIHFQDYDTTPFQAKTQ
#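 20 nM HPGD preincubated 15 min at room temperature with compound in 50 mM Tris-HCl pH 8, 0.01% Tween 20. Started with 1 mM NAD+ and 30 uM prostaglandin E2; NADH fluorescence (360/450 nm) read 5 times over 30-s intervals, last minus first.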
# An asterisk follows results filed as active; i = inactive; u = inconclusive; x = no result shown; ! = not confirmed by another sample; [ ] = another dose, or the depositor's remark. Unless noted, the call rests on the fitted dose curve; in most records, active means well fitted inhibition curve with a large enough effect (not every such curve was filed as active); inconclusive means small, poorly fitted or top-dose-only effect, or another doubt; inactive means no such curve, though single readings can be large or run the other way. Unless noted, on the % scale 0 is the no-effect control and ±100 the full control effect.
SMILES,PNC assembly inh,ALDH1A1 block,ALOX12 inhib,LMNA splice mod,HPGD inh
CC(=O)CCc1oc2ccc([N+](=O)[O-])cc2c1-c1ccc(C)o1,x,10µM*,x,u,x
COc1cc(OC)c(OC)cc1NC(=O)CC1COc2ccccc2O1 (configuration not stated),u,3.55µM*,1.0%,-11.8%,-9.4%
O=c1c(O)c(-c2ccc(O)c(O)c2)oc2ccccc12,x,-15.0%,u,x,-16.4%
Cc1noc(C)c1S(=O)(=O)NCCc1csc2nc(-c3ccc(Cl)cc3)nn12,x,x,x,-6.5%[46 µM],x
CC(C)C[C@@H](CC(=O)N[C@@H](CCC(=O)O)CC(=O)O)NC(=O)[C@@H]1CNCC[C@H]1NC(=O)C[C@H](CCCN)NC(=O)C[C@H](CO)NC(=O)[C@@H]1CNCC[C@H]1N,x,u,2.4%,x,-7.6%
CC1CCCN(CC(=O)Nc2cccc([N+](=O)[O-])c2)C1 (configuration not stated),122.2,u,-4.3%,-10.9%,-9.5%
NC(=O)c1ncn([C@@H]2O[C@@H](CO)[C@@H](O)[C@H]2O)c1O,x,x,-2.3%,x,x
CCCCNC(=O)c1ccc2c(SCC(=O)O)c3c(nc2c1)CCCC3,20.3,u,2.2%,0.1%,12.6µM*
O=C(CSc1ccc(-c2ccco2)nn1)NCCc1ccccc1,x,7.08µM*,x,x,x
N[C@]1(C(=O)O)CCc2cc(P(=O)(O)O)ccc21,x,-15.0%,1.7%,x,0.9%
COc1ccc(Cc2nnc(NC(=O)Cn3cnc4c3c(=O)n(C)c(=O)n4C)s2)cc1OC,-11.1,u,10.9%,18.8%,14.1µM*
Cc1cc(C(=O)COC(=O)c2ccc(O)cc2)c(C)n1CC1COc2ccccc2O1 (configuration not stated),-81.1*,u,-3.1%,-8.8%,-4.7%
O=C(NCC1CCCO1)c1cccc(F)c1 (configuration not stated),-20.3,5.4%,-2.8%,11.0%,22.4µM*
O=C(N1CCOCC1)C1(c2ccccc2)CCCCC1,-105.1*,-14.9%,-1.7%,-1.9%,7.4%
Cn1c(=O)[nH]c(=O)c2c1nc(N1CCCCCC1)n2CC(N)=O,-18.8,14.1µM*,5.2%,-0.9%,-5.1%
Cc1nnc(SCC(=O)Nc2ccccc2)[nH]c1=O,34.5,-6.1%,7.9%,-2.9%,-10.5%
O=C(CSc1nnnn1Cc1ccccc1)Nc1ccc2c(c1)OCCO2,-9.8,8.91µM*,-5.0%,-2.3%,-14.0%
Cc1ccc(NC(=O)N/C=C/c2ccc(Cl)cc2)cc1,56.7,22.4µM*,-29.9%,-3.6%,-13.5%
O=C(N/N=C\c1coc2ccccc2c1=O)c1ccco1,x,1.58µM*,x,x,x
CCCOC(=S)N/C(=N\S(=O)(=O)c1ccccc1)c1ccccc1,-22.1,14.1µM*,1.0%,-7.6%,28.2µM*
CCOc1ccc(CCNC(=O)CCN2N=C(c3ccc(OC)cc3)CCC2=O)cc1OCC,x,x,x,16.8%[46 µM],x
COc1cccc2c1Oc1ncccc1N(C(=O)CCC(=O)NCc1ccc(OC(C)C)cc1)C2,x,x,x,-12.5%[46 µM],x
Cc1ccc(C2=NN(C(=O)CCl)C(c3cccs3)C2)o1 (configuration not stated),0.4,1.26µM*,2.1%,u,x
CC(C(=O)OCC(=O)Nc1ccc2c(c1)OCO2)N1C(=O)c2ccccc2C1=O (configuration not stated),35.7,7.08µM*,-29.6%,6.7%,-18.8%
COc1ccccc1CNC(=O)CCC1N=C2c3ccccc3N=C(SCC(=O)Nc3ccc(N(C)C)cc3)N2C1=O (configuration not stated),x,x,x,-13.4%[46 µM],x
SMILES,PNC assembly inh,ALDH1A1 block,ALOX12 inhib,LMNA splice mod,HPGD inh
Cc1ccccc1CNC(=O)c1oc2c(c1C)-c1nn(Cc3ccc(Cl)cc3)cc1CC2,x,x,x,6.5%[46 µM],x
COc1ccc(/C(O)=C2\C(=O)C(=O)N(CC3CCCO3)C2c2cc(OC)ccc2OC)cc1 (configuration not stated),9.1,u,8.2%,2.3%,-18.1%
COc1ccc(O[C@H]2C=C[C@@H](c3ccccc3)O[C@@H]2CO/N=C(\C)CCN2CCCCc3nc(C)c(C)cc32)cc1,-22.6,-5.2%[13.5 µM],-1.8%,u,-21.1%
[O-]/[N+](=C\c1ccc(F)cc1)c1ccccc1,-18.7,20µM*,-8.2%,0.7%,-7.3%
Cc1cccc(-c2nc3scc(CCNS(=O)(=O)c4ccc(F)cc4C)n3n2)c1,x,x,x,23.0%[46 µM],x
NC(=O)N/N=C/c1coc2ccc(O)cc2c1=O,x,17.8µM*,x,x,x
CCOc1ccc2nc(NC(=S)N(C)C)sc2c1,35.6,25.1µM*,-11.6%,-11.2%,14.1µM*
COc1ccc(N(CC(=O)NCC(C)C)S(=O)(=O)c2ccccc2)cc1,x,9.0%,x,9.7%[46 µM],x
CC1(C)Cc2c(sc3[nH]c(=S)[nH]c(=O)c23)CO1,x,7.94µM*,x,x,x
O=C(CSc1nccc(=O)[nH]1)N1CCCc2ccccc21,u,-14.9%,0.5%,-4.1%,-9.5%
CCOc1ccc(Nc2sc(C(=O)c3cccc(OC)c3)c(N)c2S(=O)(=O)c2ccccc2)cc1,x,x,x,12.0%[46 µM],x
Cc1cc(C)c(COc2ccc(/C=N/n3c(C)n[nH]c3=S)cc2)c(C)c1,43.8,u,-17.9%,u,10µM*
Cc1ccccc1-c1n[nH]c(=S)n1Cc1ccccc1,x,-1.0%,x,x,x
COc1ccc(CCNC(=O)c2cc(S(=O)(=O)N3CCCC(C)C3)cn2C)cc1OC (configuration not stated),x,x,x,13.5%[46 µM],x
O=C1/C(=C/c2cccnc2)Oc2cc(OS(=O)(=O)c3ccccc3)ccc21,-15.6,3.16µM*,-6.6%,-7.9%,u
CCOc1ccc(Cc2nccc3cc(OCC)c(OCC)cc23)cc1OCC,x,8.7%,-1.1%,u,-15.1%
CCCN1Cc2cccc(C(=O)NC(C)c3cccs3)c2C1=O (configuration not stated),-12.7,3.98µM*,-3.5%,0.3%,-8.4%
CC(=O)N1CCc2cc(CNS(=O)(=O)c3ccccc3C(F)(F)F)ccc21,x,x,x,7.7%[46 µM],x
CC(=O)c1cccc(NC(=O)N2CCCC2C(=O)Nc2c(C)cccc2C)c1 (configuration not stated),4.8,25.1µM*,2.7%,6.9%,-7.9%
Cc1ccc(CNC(=O)COC(=O)C2CCN(S(=O)(=O)c3cccs3)CC2)cc1,x,-1.6%,x,10.0%[46 µM],x
CCOC(=O)c1[nH]cnc1N=Nc1c(O)ccc2ccccc12,20.4,0.9%,-3.8%,u,-10.9%
CC1(C)CC(=O)C(C(c2ccco2)C2C(=O)CC(C)(C)CC2=O)C(=O)C1,-19.4,u,-6.1%,-2.9%,7.94µM*
CCOC(=O)C1CCN(C(=O)Cn2c(-c3cccs3)cc3cc(Cl)ccc32)CC1,x,x,x,-18.0%[46 µM],x

# Bioassay records (PubChem)
